Results as given in publication PMC11062922 (Nature Chemical Biology, 2023).
Like-named read-outs stand apart in the source and are kept apart here.

Key:
Set-up in all cases: species or system human, MV4-11 + K-562 + COLO205 + SK-N-BE2 + OVCAR-8
CDC7 = settings: read-out: apparent Kd, n = 1
NQO2 = settings: read-out: apparent Kd, n = 1
ULK3 = settings: read-out: apparent Kd, n = 1
DJA1 = test system: T1, DJA1; settings: read-out: apparent Kd, n = 1
T1 construct: gene DNAJA1

JAK2 = settings: read-out: apparent Kd, n = 1
MAP4K1 = settings: read-out: apparent Kd, n = 1
PRKCB = settings: read-out: apparent Kd, n = 1
ATR = settings: read-out: apparent Kd, compound concentrations: 100 nM and 1000 nM (sheet 'Samples'), n = 1
FRK = settings: read-out: apparent Kd; compound concentrations: 100 nM and 1000 nM (sheet 'Samples'), CATDS: 1.6945625051929199E-2; n = 1
FYN = settings: read-out: apparent Kd; compound concentrations: 100 nM and 1000 nM (sheet 'Samples'), CATDS: 1.7018948843541101E-2; n = 1
IRAK4 = settings: read-out: apparent Kd, n = 1
MAP2K1 = settings: read-out: apparent Kd, n = 1
NLK = settings: read-out: apparent Kd, n = 1
STK26 = settings: read-out: apparent Kd; compound concentrations: 100 nM and 1000 nM (sheet 'Samples'), CATDS: 1.4283028006721699E-2; n = 1
ACAD11 = settings: read-out: apparent Kd; compound concentrations:100 nM and 1000 nM (sheet 'Samples'); n = 1
MAPKAPK2 = settings: read-out: apparent Kd; compound concentrations:100 nM and 1000 nM (sheet 'Samples'); n = 1
PIK3CA = settings: read-out: apparent Kd; compound concentrations: 100 nM and 1000 nM (sheet 'Samples'), CATDS: 0.11301780685695401; n = 1
CDK6 = settings: read-out: apparent Kd, n = 1
JAK1 = settings: read-out: apparent Kd, compound concentrations: 100 nM and 1000 nM (sheet 'Samples'), n = 1
[1] = compound concentrations:100 nM and 1000 nM (sheet 'Samples')

CC(C)Oc1ccc2c(-c3ccnc(Nc4ccc(N5CCN(C)CC5)cc4)n3)cnn2n1 [GW696155X]
potency estimated from few doses (CDC7; [1]): 1.44 µM
potency estimated from few doses (NQO2; [1]): 1.06 µM
potency estimated from few doses (ULK3; [1]): 0.29 µM

O=C(O)C(F)(F)F.O=C(O)C(F)(F)F.O=c1[nH]ccc2nc(N[C@@H]3CCCNC3)nc(Nc3ccc(S(=O)(=O)N4CCOCC4)cc3)c12.O=c1[nH]ccc2nc(N[C@@H]3CCCNC3)nc(Nc3ccc(S(=O)(=O)N4CCOCC4)cc3)c12 [GSK2177277A]
potency estimated from few doses (CDC7; compound concentrations: 100 nM and 1000 nM (sheet 'Samples'), CATDS: 4.24338957308735E-2): 0.0146 µM
potency estimated from few doses (DJA1; compound concentrations: 100 nM and 1000 nM (sheet 'Samples'), CATDS: 6.2286028327955796E-3): 1.85 µM
potency estimated from few doses (JAK2; compound concentrations: 100 nM and 1000 nM (sheet 'Samples'), CATDS: 4.8200913683498499E-2): 0.0121 µM
potency estimated from few doses (MAP4K1; compound concentrations: 100 nM and 1000 nM (sheet 'Samples'), CATDS: 2.52445457055663E-2): 0.0341 µM
potency estimated from few doses (PRKCB; compound concentrations: 100 nM and 1000 nM (sheet 'Samples'), CATDS: 6.2704651327109501E-3): 1.77 µM
potency estimated from few doses (ULK3; compound concentrations: 100 nM and 1000 nM (sheet 'Samples'), CATDS: 1.28018633148979E-2): 0.14 µM

COc1cc(Nc2nccc(N3CCC(NC(=O)c4cccc(NC(C)=O)c4)C3)n2)cc(OC)c1OC (centres unmarked) [GSK1379754A]
potency estimated from few doses (ULK3; compound concentrations: 100 nM and 1000 nM (sheet 'Samples'), CATDS: 9.2169068852455793E-2): 1.39 µM

NC(=O)c1cc(-c2ccccc2)cc2c(C3CCNCC3)c[nH]c12 [GSK301362A]
potency estimated from few doses (DJA1; [1]): 1.13 µM

CCn1c(-c2cccnc2O)nc2cnccc21 [SB-736715]
potency estimated from few doses (ATR; CATDS: 1.78741670317108E-2): 0.919 µM
potency estimated from few doses (DJA1; compound concentrations: 100 nM and 1000 nM (sheet 'Samples'), CATDS: 1.9156343081097999E-2): 0.812 µM
potency estimated from few doses (FRK): 1.01 µM
potency estimated from few doses (FYN): 1.01 µM
potency estimated from few doses (IRAK4; compound concentrations: 100 nM and 1000 nM (sheet 'Samples'), CATDS: 1.2053772539955101E-2): 2.16 µM
potency estimated from few doses (MAP2K1; compound concentrations: 100 nM and 1000 nM (sheet 'Samples'), CATDS: 1.2472945477492101E-2): 1.98 µM
potency estimated from few doses (NLK; compound concentrations: 100 nM and 1000 nM (sheet 'Samples'), CATDS: 1.3463251782528499E-2): 1.64 µM
potency estimated from few doses (STK26): 1.44 µM

Cc1ccccc1C1=C(c2cn(C)c3ccccc23)C(=O)NC1=O [RO0317612-000]
potency estimated from few doses (DJA1; compound concentrations: 100 nM and 1000 nM (sheet 'Samples'), CATDS: 0.15228633777300399): 0.952 µM

CS(=O)(=O)CCn1c(=O)c(Oc2ccc(F)cc2F)cc2cnc(NC3CCOCC3)nc21 [RO5027956-000]
potency estimated from few doses (ACAD11): 1.69 µM
potency estimated from few doses (JAK2; [1]): 0.0656 µM
potency estimated from few doses (MAPKAPK2): 0.0159 µM
potency estimated from few doses (NLK; [1]): 0.0559 µM

O=C1N=C(NCCCc2ccccc2)S/C1=C\c1ccc2ncccc2c1 [RO4493941-000]
potency estimated from few doses (PIK3CA): 0.241 µM

O=C1N=C(NCc2cccs2)O/C1=C\c1ccc2ncccc2c1 [RO4624208-000]
potency estimated from few doses (CDC7; compound concentrations: 100 nM and 1000 nM (sheet 'Samples'), CATDS: 4.51819013017992E-2): 2.1 µM

CCn1c(-c2nonc2N)nc2c(C#CC(C)(C)O)nc(O[C@@H](CN)c3ccccc3)cc21.O=C(O)C(F)(F)F [GSK1007102B]
potency estimated from few doses (PRKCB; [1]): 0.111 µM

CNCC#Cc1c(F)ccc2c1/C(=C/c1[nH]ccc1OC)C(=O)N2.Cl [RO0281601-001]
potency estimated from few doses (CDK6; compound concentrations: 100 nM and 1000 nM (sheet 'Samples'), CATDS: 2.2252804154739798E-2): 1.82 µM
potency estimated from few doses (JAK1; CATDS: 3.3581024780386999E-2): 0.52 µM
potency estimated from few doses (MAP4K1; compound concentrations: 100 nM and 1000 nM (sheet 'Samples'), CATDS: 2.76705176427572E-2): 0.879 µM

c1cnn2ncc(-c3ccnc(Nc4ccc5c(c4)OCCO5)n3)c2c1 [GW806290X]
potency estimated from few doses (CDK6; compound concentrations: 100 nM and 1000 nM (sheet 'Samples'), CATDS: 2.20968603607638E-2): 1.39 µM
potency estimated from few doses (MAP2K1; compound concentrations: 100 nM and 1000 nM (sheet 'Samples'), CATDS: 2.0774102889224599E-2): 1.73 µM

CNCc1ccc(-c2cc(-c3nc(-c4ccc(S(=O)(=O)C(C)C)cc4)cnc3N)on2)cc1 [VE-822]
potency estimated from few doses (ACAD11): 0.321 µM
potency estimated from few doses (ATR; CATDS: 0.44999345055434797): 0.00776 µM
potency estimated from few doses (MAP2K1; [1]): 2.12 µM

COc1cc[nH]c1/C=C1\C(=O)Nc2ccc(F)c(C#CC3(O)CCNCC3)c21.Cl [RO0282986-001]
potency estimated from few doses (DJA1; compound concentrations: 100 nM and 1000 nM (sheet 'Samples'), CATDS: 9.7728158080224396E-3): 1.45 µM
potency estimated from few doses (IRAK4; compound concentrations: 100 nM and 1000 nM (sheet 'Samples'), CATDS: 1.1177652842318E-2): 0.889 µM
potency estimated from few doses (JAK1; CATDS: 1.5080552204992799E-2): 0.391 µM
potency estimated from few doses (MAP2K1; compound concentrations: 100 nM and 1000 nM (sheet 'Samples'), CATDS: 1.0458763538178499E-2): 1.12 µM
potency estimated from few doses (MAP4K1; compound concentrations: 100 nM and 1000 nM (sheet 'Samples'), CATDS: 1.0790478017061501E-2): 1 µM
potency estimated from few doses (NQO2; compound concentrations: 100 nM and 1000 nM (sheet 'Samples'), CATDS: 1.2433043587811299E-2): 0.644 µM

COc1ccc(Nc2nccc(-c3ccc(NC(=O)c4cc5cc(F)ccc5[nH]4)cc3)n2)cc1 [GSK1229496A]
potency estimated from few doses (JAK2; compound concentrations: 100 nM and 1000 nM (sheet 'Samples'), CATDS: 0.41035402481259398): 0.584 µM

O=C(O)C(F)(F)F.O=c1[nH]ccc2nc(N[C@@H]3CCNC3)nc(Nc3cc(Cl)cc(Cl)c3)c12 [GSK2188764A]
potency estimated from few doses (MAP4K1; [1]): 1.03 µM

CN(C)CC(O)COc1ccc(Nc2nccc(-c3cnn4nc(N5CCOCC5)ccc34)n2)cc1 (centres unmarked) [GW767488X]
potency estimated from few doses (CDK6; [1]): 1.05 µM
potency estimated from few doses (IRAK4; [1]): 1.63 µM
potency estimated from few doses (NLK; [1]): 2.18 µM
potency estimated from few doses (NQO2; [1]): 1.23 µM

CCN(CC)Cc1ccc(Nc2nccc(-c3cnn4ncccc34)n2)cc1 [GW780056X]
potency estimated from few doses (CDK6; compound concentrations: 100 nM and 1000 nM (sheet 'Samples'), CATDS: 6.8164228175802102E-2): 0.0832 µM
potency estimated from few doses (NQO2; compound concentrations: 100 nM and 1000 nM (sheet 'Samples'), CATDS: 3.67642918881117E-2): 0.274 µM

CN(C)CCNC(=O)Nc1ccc(N(C)c2ccnc(Nc3ccc(CS(C)(=O)=O)cc3)n2)cc1.Cl [GW830900A]
potency estimated from few doses (JAK2; [1]): 1.05 µM
